Data published in PubChem BioAssay (EPA / NIEHS).
Records with an inconclusive call do not appear. Active and inactive are the calls of the source. Rule for the calls, unless noted: active = hit-call score of the fitted dose curve at least 0.9, where 1 is the maximum; inactive = score below 0.9.

How the values were obtained:
[1] = ATG_NFI_CIS: Attagene CIS-FACTORIAL HepG2 Assay for human Nuclear Factor I (NFI) (AID 2282989); settings: HepG2 cis-regulatory reporter, NFI response element transcription; actives raise or lower the signal
Procedure, shortened: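 Cells: human liver HepG2, transiently transfected with promoter-regulated reporter transcription units. Exposure 24 h. Detection: fluorescent RT-PCR products separated by capillary electrophoresis, normalised to DMSO negative control.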

[2] = target: Myc proto-oncogene protein (Homo sapiens) (UniProt P01106); assay: ATG_Myc_CIS: Attagene CIS-FACTORIAL HepG2 Assay for human Myelocytomatosis (Myc) Proto-Oncogene Transcription Factor (AID 2282990); settings: HepG2, Attagene cis-reporter transcription factor activity; actives raise or lower the signal
Procedure, shortened: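 Cells of the HepG2 human liver line bear multiple cis-driven reporter transcription units. Reporter mRNA after 24 h exposure is reverse-transcribed, amplified, labelled and resolved by capillary electrophoresis, with gain- or loss-of-signal fitting relative to DMSO.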

[3] = ATG_NF_kB_CIS: Attagene CIS-FACTORIAL HepG2 Assay for human Nuclear Factor Kappa B (NF-kB) (AID 2282991); settings: HepG2 Attagene cis-factorial NF-kB reporter mRNA; actives raise or lower the signal
Procedure, shortened: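 HepG2 cells transfected with cis-promoter-driven reporter units, so endogenous transcription factor activity is measured. Reporter mRNA quantified 24 h after dosing by RT-PCR and capillary electrophoresis, with bidirectional fitting against DMSO.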

[4] = ATG_NRF2_ARE_CIS: Attagene CIS-FACTORIAL HepG2 Assay for human Nuclear Factor Erythroid 2 Related Factor 2 (NFR2) response to Antioxidant Response Elements (ARE) (AID 2282992); settings: HepG2 Attagene ARE/NRF2 reporter, transcription factor activity; actives raise or lower the signal;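 for AC50: reporter mRNA level measured by RT-PCR and capillary electrophoresis fluorescence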
Procedure, shortened: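 HepG2 cells transiently transfected with multiplexed cis-regulated reporter transcription units measure endogenous transcription factor activity. Reporter mRNA at 24 h is quantified by RT-PCR, fluorescent labelling and capillary electrophoresis, with bidirectional fitting relative to DMSO.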

[5] = ATG_Oct_MLP_CIS: Attagene CIS-FACTORIAL HepG2 Assay for human Octamer-Binding Transcription Factor (Oct) (AID 2282993); settings: HepG2 Attagene cis-factorial Oct reporter, mRNA; actives raise or lower the signal
Procedure, shortened: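 HepG2, transient MRTU transfection, cis promoter elements; 24 h dosing; RT-PCR/CE fluorescence read-out of reporter mRNA; fit both directions vs DMSO.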

[6] = target: human Peroxisome Proliferator-activated Receptor delta (PPARd), PPARD (gene 5467) (UniProt Q03181); assay: ATG_PPARd_TRANS: Attagene TRANS-FACTORIAL HepG2 Assay for human Peroxisome Proliferator-activated Receptor delta (PPARd) (AID 2283002; active = hit-call score of the fitted dose curve at least 0.9, where 1 is the maximum)
Procedure, shortened: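 Cell-based TRANS reporter: HepG2, transient MRTU transfection, 24 h exposure. Readout = reporter mRNA (RT-PCR/CE, 6-FAM). Gain-of-signal fit vs DMSO control.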

[7] = target: Peroxisome proliferator-activated receptor gamma (Homo sapiens) (UniProt P37231); assay: ATG_PPARg_TRANS: Attagene TRANS-FACTORIAL HepG2 Assay for human Peroxisome Proliferator-activated Receptor-gamma (PPARg) (AID 2283007; active = hit-call score of the fitted dose curve at least 0.9, where 1 is the maximum)
Procedure, shortened: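 HepG2 cells are transiently transfected with GAL4-UAS reporter units driven by chimeric NR-Gal4 fusions and dosed for 24 h. Reporter mRNA is quantified by RT-PCR, 6-FAM labelling, HpaI digestion and capillary electrophoresis. Induction is scored against DMSO.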

[8] = target: Nuclear receptor subfamily 1 group I member 2 (Homo sapiens) (UniProt O75469); assay: ATG_PXR_TRANS: Attagene TRANS-FACTORIAL HepG2 Assay for human Pregnane X Receptor (PXR) (AID 2283008; active = hit-call score of the fitted dose curve at least 0.9, where 1 is the maximum)
Procedure, shortened: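 HepG2 cells transiently transfected with multiple reporter units, here a PXR-GAL4 chimera driving a GAL4-UAS reporter; 24 h compound exposure. Reporter mRNA measured by RT-PCR, FAM labelling and capillary electrophoresis; gain of signal fitted against DMSO baseline.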

[9] = target: Cellular tumor antigen p53 (Homo sapiens) (UniProt P04637); assay: ATG_p53_CIS: Attagene CIS-FACTORIAL HepG2 Assay for human p53 Transcription Factor (AID 2282994); settings: HepG2 p53 cis-element reporter, Attagene mRNA; actives raise or lower the signal
Procedure, shortened: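 HepG2 cells transiently transfected with multiplexed cis-regulated reporter transcription units read endogenous TF activity. After 24 h compound exposure, reporter mRNA was quantified by RT-PCR, fluorescent labelling, HpaI digestion and capillary electrophoresis; bidirectional fits versus DMSO baseline.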

[10] = target: human Peroxisome Proliferator-activated Receptor alpha (PPARa), PPARA (gene 5465) (UniProt Q07869); assay: ATG_PPARa_TRANS: Attagene TRANS-FACTORIAL HepG2 Assay for human Peroxisome Proliferator-activated Receptor alpha (PPARa) (AID 2283001; active = hit-call score of the fitted dose curve at least 0.9, where 1 is the maximum)
Procedure, shortened: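 Reporter transcripts from GAL4-UAS units in transfected HepG2 were quantified 24 h after dosing. Detection used reverse transcription, PCR, fluorescent primer extension and capillary electrophoresis, with DMSO as baseline.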

[11] = target: human Retinoic Acid Receptor beta (RARb), RARB (gene 5915) (UniProt P10826); assay: ATG_RARb_TRANS: Attagene TRANS-FACTORIAL HepG2 Assay for human Retinoic Acid Receptor beta (AID 2283004; active = hit-call score of the fitted dose curve at least 0.9, where 1 is the maximum)
Procedure, shortened: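 Readout is reporter mRNA induction: RNA reverse-transcribed, PCR-amplified, FAM-labelled, HpaI-cut and resolved by capillary electrophoresis. Transiently transfected HepG2 cells carrying exogenous NR–Gal4 chimeras were dosed for 24 h; activity fitted upward relative to DMSO.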

[12] = target: Retinoic acid receptor alpha (Homo sapiens) (UniProt P10276); assay: ATG_RARa_TRANS: Attagene TRANS-FACTORIAL HepG2 Assay for human Retinoic Acid Receptor alpha (RARa) (AID 2283005; active = hit-call score of the fitted dose curve at least 0.9, where 1 is the maximum)
Procedure, shortened: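 Reporter transcripts, measured by RT-PCR with fluorescent labeling and capillary electrophoresis after 24 h dosing, reflect activity of an exogenous human RARa–GAL4 fusion in transiently transfected HepG2. Fitted for increase relative to DMSO.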

[13] = target: human Retinoic Acid Receptor gamma (RARg), RARG (gene 5916) (UniProt P13631); assay: ATG_RARg_TRANS: Attagene TRANS-FACTORIAL HepG2 Assay for human Retinoic Acid Receptor gamma (RARg) (AID 2283009; active = hit-call score of the fitted dose curve at least 0.9, where 1 is the maximum)
Procedure, shortened: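 HepG2, RARg-GAL4 TRANS system, 24 h exposure; reporter mRNA by RT-PCR + CE fluorescence; increase over DMSO.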

Measured: AC50

Sequence of human Peroxisome Proliferator-activated Receptor delta (PPARd), PPARD (gene 5467) (Q03181 whole entry, looked up): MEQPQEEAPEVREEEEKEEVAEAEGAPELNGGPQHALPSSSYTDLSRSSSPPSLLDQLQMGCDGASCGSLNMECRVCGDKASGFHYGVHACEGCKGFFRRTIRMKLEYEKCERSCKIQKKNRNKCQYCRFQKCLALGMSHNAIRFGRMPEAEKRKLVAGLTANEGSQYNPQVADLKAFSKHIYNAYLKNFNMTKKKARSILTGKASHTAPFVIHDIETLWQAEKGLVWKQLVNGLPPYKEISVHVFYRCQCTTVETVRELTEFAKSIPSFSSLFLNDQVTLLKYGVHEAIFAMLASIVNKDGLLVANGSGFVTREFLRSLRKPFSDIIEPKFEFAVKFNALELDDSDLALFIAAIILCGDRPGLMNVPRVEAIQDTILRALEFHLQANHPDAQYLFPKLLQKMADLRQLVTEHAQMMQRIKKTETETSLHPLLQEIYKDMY
Sequence of human Peroxisome Proliferator-activated Receptor alpha (PPARa), PPARA (gene 5465) (Q07869 whole entry, looked up, the tested form may be a part): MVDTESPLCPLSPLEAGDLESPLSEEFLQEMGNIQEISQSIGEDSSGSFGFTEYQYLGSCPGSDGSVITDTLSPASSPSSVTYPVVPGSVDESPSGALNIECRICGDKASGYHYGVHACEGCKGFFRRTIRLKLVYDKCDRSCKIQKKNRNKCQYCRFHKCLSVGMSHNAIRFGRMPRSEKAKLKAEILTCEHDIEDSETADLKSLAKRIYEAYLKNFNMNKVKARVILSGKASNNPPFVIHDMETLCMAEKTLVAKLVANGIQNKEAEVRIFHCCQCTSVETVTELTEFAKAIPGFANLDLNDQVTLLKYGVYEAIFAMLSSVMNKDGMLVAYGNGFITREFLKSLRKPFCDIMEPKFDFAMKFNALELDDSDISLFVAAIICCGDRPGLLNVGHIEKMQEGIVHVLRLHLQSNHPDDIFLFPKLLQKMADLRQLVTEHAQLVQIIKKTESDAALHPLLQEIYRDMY
Sequence of Nuclear receptor subfamily 1 group I member 2 (Homo sapiens) (O75469 whole entry, looked up, the tested form may be a part): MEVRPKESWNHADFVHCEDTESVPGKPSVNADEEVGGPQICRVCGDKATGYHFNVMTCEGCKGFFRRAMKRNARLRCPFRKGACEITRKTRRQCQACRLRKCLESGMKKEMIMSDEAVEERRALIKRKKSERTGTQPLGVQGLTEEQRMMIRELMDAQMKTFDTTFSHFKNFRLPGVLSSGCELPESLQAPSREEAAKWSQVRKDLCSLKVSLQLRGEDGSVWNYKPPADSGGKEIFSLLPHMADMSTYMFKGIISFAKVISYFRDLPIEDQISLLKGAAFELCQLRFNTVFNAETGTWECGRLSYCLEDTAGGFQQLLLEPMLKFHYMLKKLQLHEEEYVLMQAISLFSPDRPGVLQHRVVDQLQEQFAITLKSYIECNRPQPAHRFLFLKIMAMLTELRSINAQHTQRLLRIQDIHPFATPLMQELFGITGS
Sequence of Myc proto-oncogene protein (Homo sapiens) (P01106 whole entry, looked up): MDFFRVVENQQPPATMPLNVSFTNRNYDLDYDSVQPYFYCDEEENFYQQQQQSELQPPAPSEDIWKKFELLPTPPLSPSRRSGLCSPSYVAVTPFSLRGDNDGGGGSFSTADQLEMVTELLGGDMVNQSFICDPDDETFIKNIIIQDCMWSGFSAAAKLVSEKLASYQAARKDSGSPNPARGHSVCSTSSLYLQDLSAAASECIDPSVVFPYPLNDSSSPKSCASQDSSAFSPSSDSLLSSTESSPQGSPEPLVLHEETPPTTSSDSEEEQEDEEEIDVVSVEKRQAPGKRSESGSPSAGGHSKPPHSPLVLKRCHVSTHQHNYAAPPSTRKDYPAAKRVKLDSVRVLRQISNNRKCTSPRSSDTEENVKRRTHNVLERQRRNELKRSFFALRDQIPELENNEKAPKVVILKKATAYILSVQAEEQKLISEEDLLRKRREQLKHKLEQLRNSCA
Sequence of Peroxisome proliferator-activated receptor gamma (Homo sapiens) (P37231 whole entry, looked up, the tested form may be a part): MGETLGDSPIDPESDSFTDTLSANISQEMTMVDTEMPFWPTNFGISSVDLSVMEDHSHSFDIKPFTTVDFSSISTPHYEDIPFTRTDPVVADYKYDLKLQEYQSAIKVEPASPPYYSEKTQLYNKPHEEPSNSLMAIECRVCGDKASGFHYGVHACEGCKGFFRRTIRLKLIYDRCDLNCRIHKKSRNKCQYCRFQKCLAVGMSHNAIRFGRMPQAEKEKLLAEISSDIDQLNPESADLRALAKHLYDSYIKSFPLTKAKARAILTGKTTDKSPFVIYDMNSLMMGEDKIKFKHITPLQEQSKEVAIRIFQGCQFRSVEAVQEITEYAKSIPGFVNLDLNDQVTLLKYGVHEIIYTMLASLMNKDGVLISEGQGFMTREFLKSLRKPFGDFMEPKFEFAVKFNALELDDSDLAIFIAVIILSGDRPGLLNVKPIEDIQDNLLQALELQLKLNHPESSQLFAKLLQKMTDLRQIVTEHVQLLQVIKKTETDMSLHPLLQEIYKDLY
Sequence of Cellular tumor antigen p53 (Homo sapiens) (P04637 whole entry, looked up): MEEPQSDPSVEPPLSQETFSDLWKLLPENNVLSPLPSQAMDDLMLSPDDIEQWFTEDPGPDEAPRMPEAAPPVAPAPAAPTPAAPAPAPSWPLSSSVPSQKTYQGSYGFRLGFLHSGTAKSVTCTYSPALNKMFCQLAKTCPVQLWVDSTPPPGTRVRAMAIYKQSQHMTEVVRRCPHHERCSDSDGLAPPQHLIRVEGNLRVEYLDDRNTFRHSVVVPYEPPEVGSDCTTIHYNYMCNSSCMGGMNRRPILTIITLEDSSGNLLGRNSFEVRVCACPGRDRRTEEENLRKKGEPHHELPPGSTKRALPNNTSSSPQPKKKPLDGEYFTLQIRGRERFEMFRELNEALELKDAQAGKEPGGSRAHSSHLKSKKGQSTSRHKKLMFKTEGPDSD
Sequence of Retinoic acid receptor alpha (Homo sapiens) (P10276 whole entry, looked up, the tested form may be a part): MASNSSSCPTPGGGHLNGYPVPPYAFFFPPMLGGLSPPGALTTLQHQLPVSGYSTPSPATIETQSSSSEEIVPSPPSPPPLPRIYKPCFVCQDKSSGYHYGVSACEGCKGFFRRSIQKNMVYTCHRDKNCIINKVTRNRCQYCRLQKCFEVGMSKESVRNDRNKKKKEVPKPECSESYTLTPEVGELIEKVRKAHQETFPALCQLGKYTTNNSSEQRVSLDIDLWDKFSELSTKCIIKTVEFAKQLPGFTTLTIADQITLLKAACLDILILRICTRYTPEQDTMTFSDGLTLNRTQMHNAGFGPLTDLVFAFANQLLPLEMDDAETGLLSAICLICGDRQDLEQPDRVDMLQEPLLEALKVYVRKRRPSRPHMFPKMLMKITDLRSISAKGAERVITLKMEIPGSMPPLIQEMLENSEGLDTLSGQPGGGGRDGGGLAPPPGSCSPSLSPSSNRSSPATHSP
Sequence of human Retinoic Acid Receptor gamma (RARg), RARG (gene 5916) (P13631 whole entry, looked up, the tested form may be a part): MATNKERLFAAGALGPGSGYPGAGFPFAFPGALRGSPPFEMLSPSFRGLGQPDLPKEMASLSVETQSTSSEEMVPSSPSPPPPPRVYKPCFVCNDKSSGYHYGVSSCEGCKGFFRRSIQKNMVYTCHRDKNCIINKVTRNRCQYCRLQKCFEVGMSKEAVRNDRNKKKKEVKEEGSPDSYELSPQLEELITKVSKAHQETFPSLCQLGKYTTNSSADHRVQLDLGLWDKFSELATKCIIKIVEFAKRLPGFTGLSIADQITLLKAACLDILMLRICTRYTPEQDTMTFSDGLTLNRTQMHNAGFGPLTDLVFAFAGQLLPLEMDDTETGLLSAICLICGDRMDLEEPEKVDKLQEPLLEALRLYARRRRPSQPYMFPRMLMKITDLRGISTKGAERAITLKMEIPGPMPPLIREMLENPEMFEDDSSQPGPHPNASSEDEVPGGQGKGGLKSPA
Sequence of human Retinoic Acid Receptor beta (RARb), RARB (gene 5915) (P10826 whole entry, looked up, the tested form may be a part): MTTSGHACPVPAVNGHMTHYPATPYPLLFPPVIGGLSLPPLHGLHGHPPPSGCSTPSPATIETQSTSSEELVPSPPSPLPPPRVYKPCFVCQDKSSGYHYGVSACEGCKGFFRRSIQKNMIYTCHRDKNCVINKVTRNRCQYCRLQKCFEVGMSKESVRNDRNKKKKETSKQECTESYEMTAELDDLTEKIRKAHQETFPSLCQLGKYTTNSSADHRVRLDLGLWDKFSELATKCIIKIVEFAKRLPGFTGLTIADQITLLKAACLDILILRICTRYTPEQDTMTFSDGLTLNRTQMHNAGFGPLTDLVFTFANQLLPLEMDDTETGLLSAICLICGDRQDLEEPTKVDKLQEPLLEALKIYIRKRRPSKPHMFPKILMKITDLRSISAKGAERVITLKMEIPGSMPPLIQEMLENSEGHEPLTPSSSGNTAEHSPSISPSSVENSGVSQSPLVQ

CCCCCCC(C)Nc1ccc(Nc2ccccc2)cc1 (stereo not given)
inactive: [1] | [2] | [3] | [5] | [6]
active: [4] 24.1 µM | [7] 11.7 µM | [8] 1.53 µM

Cc1[nH]c(=O)c(C#N)cc1-c1ccncc1
not listed: [5] | [11] | [12] | [13]
inactive: all other assays above

CCCSc1ccc2nc(NC(=O)OC)[nH]c2c1
not listed: [5] | [7] | [11] | [12] | [13]
inactive: all other assays above

COc1ccc(COC(C)=O)cc1
inactive: [1] | [2] | [3] | [4] | [5] | [10] | [6]

CC1CCC(C(C)C)C(O)C1 (stereo not given)
not listed: [9] | [10]
inactive: all other assays above

Cc1ccc(-c2ccccc2)cc1
inactive: [1] | [2] | [3] | [4] | [5] | [9] | [8]
